Assay results: PubChem BioAssay AID1476 (National Center for Advancing Translational Sciences (NCATS), 2009)
The whole screen tested about 200,000 compounds, of which about 4,500 (2.2%) were called active. Not shown: some 12% with an inconclusive outcome. Calls come from the whole dose curve; as a rule, active = well fitted inhibition curve with a large enough effect; inconclusive = small, poorly fitted or top-dose-only effect, or effect the other way; inactive = flat fitted curve, though single readings scatter. What follows is part of a selection rich in actives, with near analogues and random picks from the rest.

Biological target: Cruzipain (Trypanosoma cruzi) (UniProt P25779)
Sequence (P25779 123-467 limits assumed): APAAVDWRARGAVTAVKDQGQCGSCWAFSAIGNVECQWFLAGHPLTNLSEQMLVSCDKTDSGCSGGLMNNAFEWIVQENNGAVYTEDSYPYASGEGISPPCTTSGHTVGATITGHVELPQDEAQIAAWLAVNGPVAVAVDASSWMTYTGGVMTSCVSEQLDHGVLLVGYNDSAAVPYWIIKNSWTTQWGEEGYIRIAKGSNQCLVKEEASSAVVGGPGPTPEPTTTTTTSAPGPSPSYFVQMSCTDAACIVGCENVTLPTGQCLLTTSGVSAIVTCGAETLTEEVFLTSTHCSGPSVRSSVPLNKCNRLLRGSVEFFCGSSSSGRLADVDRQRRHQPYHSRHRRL
Assay: qHTS Assay for Promiscuous and Specific Inhibitors of Cruzain (without detergent); note: nearly all actives have a fitted effect of over 40% in size;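 for max response, negative = inhibition: plate controls were enzyme without inhibitor for no effect and buffer without enzyme for full effect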
Settings: purified cruzain, Z-FR-AMC fluorescence, no detergent
How it was run: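 Detergent-free condition (0.00005% Triton X-100) in acetate buffer pH 5.5 with DTT. 1.5 nM enzyme and compound were pre-mixed 15 min, then 2 uM Z-FR-AMC substrate added; reaction progress from fluorescence change between first and third reads (60 s).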
Potency is the fitted concentration of half-maximal effect.

Row | Structure (SMILES) | max response, negative = inhibition | Potency
1 | CCCn1c(=O)c2c(C(F)(F)F)cc(-c3cccs3)nc2n(CCC)c1=O | – | 6.31 µM (active)
2 | Cc1cccc(N2C(=O)c3cccnc3C2=O)c1 | -4.26% (inactive) | –
3 | CCNC(=O)c1cc2n(n1)CCCN(Cc1ccc(C)cc1)C2=O | 4.87% (inactive) | –
4 | COc1ccc(-c2nnc(SC(C)C#N)o2)cc1 (stereo unspecified) | 2.59% (inactive) | –
5 | CCc1ccc(-c2cc(C(=O)NCc3ccco3)c3ccccc3n2)s1 | -8.4% (inactive) | –
6 | Cc1c(Br)c([N+](=O)[O-])nn1CC(=O)Nc1sc2c(c1C(=O)OC(C)C)CCC(C)C2 (stereo unspecified) | – | 15.8 µM (active)
7 | CSc1ccc(C2C(C(=O)Nc3ccccc3)=C(C)Nc3nc4ccccc4n32)cc1 (stereo unspecified) | -7.45% (inactive) | –
8 | COc1ccc(NC(=O)CN2C(=O)COc3ccc(S(=O)(=O)N4CCOCC4)cc32)cc1 | 4.14% (inactive) | –
9 | CCc1ccccc1NC(=O)CSc1nc(C)c(C(=O)Nc2ccccc2)c(-c2ccc(Cl)cc2)c1C#N | 4.27% (inactive) | –
10 | CCSc1nnc2c(n1)OC(c1ccc(OCC(=O)O)cc1)Nc1ccccc1-2 (stereo unspecified) | -6.38% (inactive) | –
11 | O=C(Nc1ccc2nc(SCC(=O)N3CCc4ccccc43)sc2c1)c1ccccc1F | -3.59% (inactive) | –
12 | O=C1OCCN1C(=O)[C@H]1[C@H](c2ccc(F)cc2)C(c2ccccc2)=NN1c1ccc(Br)cc1 | – | 22.4 µM (active)
13 | CC(=O)Oc1ccc(C)cc1N1C(=O)c2ccc(C(=O)O)cc2C1=O | -6.79% (inactive) | –
14 | Cc1ccc(S(=O)(=O)N2CC(=O)Nc3ccccc32)cc1C | 2.47% (inactive) | –
15 | Cc1ccc(CCNC(=O)c2ccc(CS(=O)(=O)Cc3cccc(C)c3)o2)cc1 | 19.9% (inactive) | –
16 | O=C(c1ccccc1F)N1CCC(c2nc3c(nnn3Cc3cccc(F)c3)c(=O)[nH]2)CC1 | -6.41% (inactive) | –
17 | Cc1c(C(=O)N2CCCC2)oc2c1-c1nn(CC(=O)NCc3ccc(OC(C)C)cc3)cc1CC2 | 21.1% (inactive) | –
18 | O=C(NCc1ccccn1)c1ccc2nc(-c3ccco3)c(-c3ccco3)nc2c1 | – | 25.1 µM (active)
19 | Cc1ccc(OCCSc2nc(-c3cccs3)nc3cc(=O)[nH]n23)cc1Cl | 3.5% (inactive) | –
20 | COc1ccccc1/C=C/C1=NC(=C\N(C)C)/C(=O)O1 | -2% (inactive) | –
21 | Cc1cnc(C(=O)OCC(=O)Nc2ccc(Cl)cc2Cl)cn1 | -17.8% (inactive) | –

Row | Structure (SMILES) | max response, negative = inhibition | Potency
22 | Cn1c(=O)n(C)c2cc(C(=O)Nc3ccc4c(c3)OCO4)ccc21 | -14% (inactive) | –
23 | Cc1ccc(/C=N/NC(=O)CSc2nc3ccccc3o2)cc1 | -9.67% (inactive) | –
24 | CCCSc1ncc(Cl)c(C(=O)Nc2sc3c(c2C(=O)NCCOC)CCCC3)n1 | -6.84% (inactive) | –
25 | Cc1ccc2c(c1)N(C(=O)CCC(=O)NCc1ccccc1F)CC(C)O2 (stereo unspecified) | 2.02% (inactive) | –
26 | CCCCN(CC)C(=O)c1c[nH]c2ccc(S(=O)(=O)Nc3cccc(OC)c3)cc2c1=O | -1.35% (inactive) | –
27 | CCOc1ccc2nc(Cl)c(C3CC(c4ccccc4)=NN3C(=O)c3cccs3)cc2c1 (stereo unspecified) | – | 7.94 µM (active)
28 | CC1=C(c2ccc(F)cc2)S(=O)(=O)N=C1N1CCC(C(=O)NCCc2ccccc2C)CC1 | -2.21% (inactive) | –
29 | CCOC(=O)N1CCN(C(=O)c2cc3c(ccc4ccccc43)oc2=O)CC1 | -18.3% (inactive) | –
30 | c1ccc2c(c1)-c1ccccc1C2N1CC2CCC(CC2)C1 | 1.3% (inactive) | –
31 | CCC(=O)N1CCc2cc(CNS(=O)(=O)c3ccc(Br)s3)ccc21 | -2.98% (inactive) | –
32 | COc1cc(OC)c(/C=N/NC(=O)c2ccc([N+](=O)[O-])cc2)cc1Br | -5.61% (inactive) | –
33 | O=c1cc(Cn2nnc(-c3ccc(Cl)cc3)n2)nc2sccn12 | 0.777% (inactive) | –
34 | COc1cccc(OCCn2c(-c3ccc(Br)cc3)nc3ccccc3c2=O)c1 | -14.8% (inactive) | –
35 | Cc1csc(NC(=S)Nc2cccc(Cl)c2)n1 | -0.724% (inactive) | –
36 | COc1ccc(Nc2cc(=O)oc3ccccc23)cc1 | -23.8% (inactive) | –
37 | N#Cc1ccccc1Cn1cnc2nc3c(cc2c1=O)CCCC3 | 2.69% (inactive) | –
38 | CC(Oc1ccc(-c2ccccc2)c(F)c1)c1ccn(S(=O)(=O)c2cccc3ccccc23)n1 (stereo unspecified) | – | 12.6 µM (active)
39 | Cc1cc(C(=O)OCC(=O)Nc2nnc(C(C)C)s2)c2ccccc2n1 | -3.17% (inactive) | –
40 | COc1ccc(C)cc1Nc1nc(-c2c(C)[nH]c3ccccc23)cs1 | – | 25.1 µM (active)
41 | COc1cn(CC(=O)Nc2cccc(C)c2C)c(CN2CCCCC2)cc1=O | 9% (inactive) | –
42 | Cc1cccc(NC(=O)CSc2nc3c([nH]c4ccccc43)c(=O)n2-c2cc(C)cc(C)c2)c1 | -19.8% (inactive) | –

Row | Structure (SMILES) | max response, negative = inhibition | Potency
43 | COc1ccc(C2C(=O)N(C3CCCCCC3)CC(=O)N2CCc2ccc(Cl)cc2)cc1OC (stereo unspecified) | 10.9% (inactive) | –
44 | COc1ccc(C(=O)Nc2ncc3c(n2)-c2ccccc2CC3)cc1 | -8% (inactive) | –
45 | CCc1ccc(NC(=O)CSc2nc3c([nH]c4ccccc43)c(=O)n2-c2cccc(OC)c2)cc1 | – | 12.6 µM (active)
46 | CCCOC(=O)c1cc2ccccc2oc1=O | -4.88% (inactive) | –
47 | Cc1ccccc1CN1C(=O)c2ccccc2Sc2ccc(C(=O)NCCCN3CCOCC3)cc21 | -3.52% (inactive) | –
48 | Cc1ccc(NC(=S)NC(=O)/C=C/c2ccc(Cl)cc2)cc1 | – | 10 µM (active)
49 | COc1ccccc1NC(=O)CN1C(=O)c2ccccc2Sc2ccc(C(=O)N3CCCC3)cc21 | 4.29% (inactive) | –
50 | O=C(Nc1sc2c(c1-c1nc3ccccc3[nH]1)CCCC2)C1CC1 | – | 25.1 µM (active)
51 | CC(=O)Nc1ccc(S(=O)(=O)N2CCN(c3ccccc3)CC2)cc1 | 4.93% (inactive) | –
52 | Cc1ccc(N2CC(C(=O)Nc3ccc(N(C)C)cc3)CC2=O)cc1Cl (stereo unspecified) | -3.38% (inactive) | –
53 | CCN(c1ncnc2c1cnn2-c1ccc(C)cc1)C1CCCCC1 | 2.47% (inactive) | –
54 | O=C(COc1ccccc1F)OCc1cc(=O)n2nc(C3CCCCC3)sc2n1 | -11.4% (inactive) | –
55 | Cc1ccc(-c2ccc(CCC(=O)O)n2-c2ccc(C(N)=O)cc2)cc1 | -3.67% (inactive) | –
56 | Cc1cccc(-n2ccnc2SCC(=O)Nc2cccc3ccccc23)c1C | -4.61% (inactive) | –
57 | O=C1OCCN1C(=O)[C@H]1[C@H](c2ccc(Cl)cc2)C(c2cccc(Cl)c2)=NN1c1ccc(Br)cc1 | – | 8.91 µM (active)
58 | CCOc1ccc(S(=O)(=O)c2cn(Cc3ccc(OC)cc3)c3ccc(F)cc3c2=O)cc1 | 0.948% (inactive) | –
59 | Cc1ccc(NC(=O)COc2ccc(-n3ccnc3)cc2)cc1Cl | 3.27% (inactive) | –
60 | Cc1ccc(Nc2c(-c3ccc(Cl)cc3)nc3sccn23)c(C)c1 | – | 31.6 µM (active)
61 | COc1ccccc1N1CCN(C(=O)c2cc(-c3ccc(Br)cc3)on2)CC1 | 16.1% (inactive) | –
